Measurements as given in ChEMBL document CHEMBL4513216, “Probing the Open Global Health Chemical Diversity Library for Multistage-Active Starting Points for Next-Generation Antimalarials” (ACS Infect Dis, 2020).
The whole screen tested about 69,000 compounds, of which about 8,600 (12%) showed an effect of 50% or more. What follows is part of a selection rich in strong results, with near analogues and random picks from the rest.

test system: Plasmodium berghei; assay: Screen against P. berghei liver stage (PbLuc), transformed with Luciferase, at 10uM; type: functional, HepG2; conditions: tested at 10 uM

| SMILES | INHIBITION [%] |
| --- | --- |
| Cc1nnc(NCCc2nc3ccc(F)cc3n2C)c(C#N)c1C | 34.1 |
| CCCC(NC(=O)c1cc(C)c(F)cc1F)c1nnn[nH]1 (configuration not stated) | 58.5 |
| CCOCC(=O)N1CCOCC2(CCN(c3ncccn3)C2)C1 (configuration not stated) | 14.5 |
| Cc1ccc2nc(C)c(C)c(C(=O)N[C@H]3COC[C@@H]3N3CCCC3)c2c1 | 59.1 |
| O=C(NCCCNc1ccc(C(F)(F)F)cn1)c1ccccc1 | 10.65 |
| COc1cc(C(=O)NCC2CC2)nc2c(C)cc(F)cc12 | 55.4 |
| OCCn1cc(CN2CCN(CCOc3ccc(F)cc3)CC2)cn1 | 39.5 |
| COCC1CN(Cc2ccoc2)Cc2nnn(C)c21 (configuration not stated) | -6.21 |
| Nc1c(N2CCCC2)ncnc1N1CCOCC1 | 7.53 |
| COc1ccc(-c2noc(C(N)CCSC)n2)cc1OC (configuration not stated) | 46.6 |
| Cc1nc(C(C)C)sc1C(=O)NCCNc1ncccn1 | 26.5 |
| CC(C)(O)C1CCCN(C(=O)Nc2nc(-c3ccccc3)ns2)C1 (configuration not stated) | -62.8 |
| N#Cc1ncn(CCS(=O)(=O)c2ccc(Br)cc2)n1 | 41.4 |
| Cc1c(Cn2c(=O)cnc3ccccc32)cnn1C | 34 |
| Cc1n[nH]c(C2CN(C(=O)CCc3cscn3)CCO2)n1 (configuration not stated) | 40.75 |
| Cc1n[nH]c(C)c1Sc1ccccc1NC(=O)N1CCOCC(O)C1 (configuration not stated) | 25.4 |
| C[C@H]1CN(Cc2cnn(C)c2)C[C@@]12CCN(Cc1cccnc1)C2=O | 48.2 |
| CN(C)CCN1CCN(C)C2(CCN(c3nccs3)CC2)C1=O | 17.2 |
| CS(=O)(=O)N1CCCC12CCN(Cc1nccs1)CC2 | 28.2 |
| CCCC(=O)Nc1cnn(CC(=O)Nc2ccc(SC)cc2)c1 | 14.3 |
| CN(C(=O)CSc1ncc[nH]1)c1ccccc1 | 49.6 |
| CCN(CC1CCOC1)C(=O)c1ccn(-c2ccc(OC)cc2)n1 (configuration not stated) | -2.48 |
| CC(C)n1ccnc1CN1CCCN(C(=O)CC2CCCO2)CC1 (configuration not stated) | -32 |

| SMILES | INHIBITION [%] |
| --- | --- |
| O=C(c1c[nH]c(=O)c(Cl)c1)N1CCc2ccccc2C1 | -29.6 |
| Fc1cnc(N2CCC3(CC2)CC(OCc2cccnc2)CO3)nc1 (configuration not stated) | 30.5 |
| c1ccc(NCc2cccc(OCCN3CCOCC3)c2)nc1 | -8.25 |
| CC(C(=O)N1CCn2cncc2C1)N1CCCC1 (configuration not stated) | 47.9 |
| CC(=O)c1ccc(S(=O)(=O)N2CCCC2CN2CCCC2)cc1 (configuration not stated) | 51.1 |
| CCOc1ccc(C(C)NC(=O)N2CCC(C(N)=O)CC2)cc1OC (configuration not stated) | 47.4 |
| O=C(Cc1c(F)cccc1Cl)NC1CCCCNC1=O (configuration not stated) | -1.85 |
| COCc1nn(C(C)C)c2c1CCN(Cc1ccsc1)C2 | -21.1 |
| CC(=O)N1CC2(CCNCC2)c2cc(C)ccc21 | 7.77 |
| Cc1csc(C(Cc2ccsc2)NC(=O)C2CCN(S(C)(=O)=O)CC2)n1 (configuration not stated) | -11.7 |
| Cc1ccnn1CCC(=O)N1C[C@@H]2CC[C@H]1CN(CC(=O)N(C)C)C2 | 55.6 |
| CCOCc1ncn2c1CN(C(=O)c1ccoc1)CC2 | 39.2 |
| Cc1c(C(=O)N2CCC(c3nc(C)n4ccsc34)CC2)cnn1C | 42.6 |
| O=S(=O)(NCc1ccccc1)Nc1cccc(Cn2cncn2)c1 | 47.2 |
| COc1ccc(C2(NC(=O)C3CC(=O)N(C)C3)CCCC2)cc1 (configuration not stated) | 26 |
| O=C(NCC(O)(c1ccco1)C1CC1)c1ccccc1F (configuration not stated) | 9.79 |
| O=C(CN1CCOc2ccccc2C1)NCc1cc2n(n1)CCCNC2 | 12.9 |
| CC(=O)N1CCCN(c2cc(C3CN(C)CCO3)nc(C)n2)CC1 (configuration not stated) | 36.4 |
| c1nnc(Nc2cncc(C3CCCN3)n2)s1 (configuration not stated) | 13.285 |
| COc1ccc(C(C)N(C)Cc2c(C3CC3)[nH]c3ncccc23)cc1 (configuration not stated) | 44.8 |
| O=C(O)c1ccc(CN2CCC(c3ccnc4ccnn34)CC2)cc1 | 13.5 |
| CCn1nnc(NCc2ccccc2OCc2ccc(Cl)cc2)n1 | -3.5 |
| CSCC(CCO)Nc1cccc(C(F)(F)F)n1 (configuration not stated) | 22.8 |

| SMILES | INHIBITION [%] |
| --- | --- |
| N#Cc1cc(NC(=O)c2ccncc2)ccc1N1CCC(O)CC1 | 62.3 |
| Cc1nn(C)cc1Cn1c(=O)c(C)nc2ccccc21 | -11.4 |
| COCc1c(Cl)cccc1NC(=O)CNC(=O)C(C)(C)C | -17.8 |
| O=C(c1ccc[nH]1)N1CCOCC12CCCC2 | 40.9 |
| NC(=O)C1(c2cnccn2)CCCN1Cc1ccc(Cl)cc1 (configuration not stated) | -7.79 |
| Cc1cccc(-n2cc(CN3CCN(C)[C@@H]4CS(=O)(=O)C[C@@H]43)cn2)c1 | 4.41 |
| Fc1ccc(-c2nc(CN3CCOC(Cn4cccn4)C3)co2)cc1 (configuration not stated) | 58 |
| C[C@@H]1C[C@H]2CN(C(=O)c3ccncn3)C[C@H]2O1 | -0.813 |
| CCNC(=O)NC(=O)CN1CCC(c2c[nH]c3ccc(OC)cc23)CC1 | 62.6 |
| CCC1=N[C@@]2(CC[C@@H]3CN(Cc4ccccc4C)C[C@@H]32)C(=O)N1 | 37.8 |
| COc1cc(CNc2cnn(C(C)(C)C)c(=O)c2Cl)ccn1 | 70.6 |
| c1ccc(Cc2nnc(CN3CCc4cncnc4C3)o2)cc1 | -31.3 |
| COCCCN(Cc1cnc(N2CCCC2)nc1)C1CCN(C)CC1 | 10.3 |
| Cc1cccc(NC(=O)[C@@H]2CCCN2Cc2ccc(C#N)cc2F)n1 | 25.2 |
| Cc1ncc(COc2cccc3c2NC(=O)CO3)s1 | 8.05 |
| CCn1nnc(NCc2ccc(-c3ccc(Br)cc3)o2)n1 | 12.3 |
| Cc1ccc(O)c(C(=O)N2C[C@@H](C(=O)O)[C@H](c3ccccc3)C2)c1 | 19.4 |
| CCOc1cc(C(=O)N2CCN(CC)CC2)cc2occc12 | 9.32 |
| Cc1cn2nc(N3CCn4c(nnc4C(C)C)C3)sc2n1 | 7.81 |
| Cc1ccc(-c2cnc3n2CCN(C)C32CCN(CC3CC3)CC2)cc1 | -12.1 |
| CCc1nnc(S(=O)(=O)Cc2cc(Cl)c3c(c2)OCO3)n1C | 24.8 |
| COC(=O)c1cc(NCc2cscn2)ccc1C | 11.9 |
| O=C(c1ccsc1)N1C[C@@H]2CCN(c3cccnc3)C[C@@H]2C1 | 77.7 |

| SMILES | INHIBITION [%] |
| --- | --- |
| Cn1ncc2c1C(COCC1CC1)CN(C(=O)c1ccoc1)C2 (configuration not stated) | 25.6 |
| COc1ccccc1CC(C)CC(=O)O (configuration not stated) | 29.3 |
| CC(C)c1nnc2n1CCN(C(=O)c1cccc(S(C)(=O)=O)c1)C2 | 45.7 |
| Cc1cccc(-c2noc(CNC(C)Cn3cc(C)cn3)n2)c1 (configuration not stated) | 25.4 |
| COCC1c2c(cnn2C)CCN1C(=O)c1cscn1 (configuration not stated) | 56.6 |
| CC(=O)N1CCCC(C(=O)NCCc2ccc(F)c(Br)c2)C1 (configuration not stated) | 9.72 |
| O=S(=O)(CC1CCCN1S(=O)(=O)c1cccnc1)c1ccccc1 (configuration not stated) | 13.2 |
| COc1ccc(CN2CCc3sccc3C2C)cc1CN1CCOCC1 (configuration not stated) | 52.7 |
| Cc1ccc(CN2CC3(CCN(C(=O)c4cscn4)C3)C2)s1 | 35.1 |
| Cc1noc([C@H]2C[C@H]3OCC[C@H]3N(Cc3scnc3C)C2)n1 | 0.777 |
| Cc1noc(CN2CC=C(c3cnn(C4CCS(=O)(=O)C4)c3)CC2)n1 (configuration not stated) | 1.98 |
| Cc1c(C(C)NCc2cnn(C)c2)cnn1-c1ccccc1 (configuration not stated) | 43 |
| Cc1cn[nH]c1C1COCCN1C(=O)c1cc(F)ccc1F (configuration not stated) | 22.8 |
| CN1CCOC(c2cncc(CCC(N)=O)n2)C1 (configuration not stated) | -0.232 |
| COCCN1CCN(CC(=O)N(C)Cc2ccsc2)CC1 | 65.7 |
| Cn1nccc1NC(=O)CN1CCc2sccc2C1 | 18.6 |
| CS(=O)(=O)NC[C@H]1Cn2c(-c3ccccc3)cnc2CO1 | 25.3 |
| CC(C)n1c2ccccc2c2c1cc(C(=O)NCCO)n2C(=O)N(C)C | 55.7 |
| CNC(=O)NCC(CO)Cc1cccc(OC(F)(F)F)c1 (configuration not stated) | -10.3 |
| CNC(=O)c1cccc(CNC(C)c2ccc(F)cc2N(C)C)c1 (configuration not stated) | 66.8 |
| Cc1ccc(N2CCC3(CCN(C(=O)N(C)C)CC3)CC2)nn1 | 35.4 |
| c1cc(CO[C@H]2CC[C@H]3[C@H]2OCCN3Cc2nccs2)ccn1 | 84.7 |
| Cc1cc(CN(C)C(=O)C(c2ccccc2F)N(C)C)ccn1 (configuration not stated) | 30 |

| SMILES | INHIBITION [%] |
| --- | --- |
| O=C1CC(N(C(=O)c2ccc(Cl)c(Cl)c2)C2CC2)C(=O)N1 (configuration not stated) | 31.8 |
| NC(=O)C1(c2cnccn2)CCCN1Cc1ccc(F)c(F)c1 (configuration not stated) | 20.8 |
| C=C1C(C)(C)[C@@H]2CC[C@]1(C(=O)N1CCC(n3cc(CCO)nn3)CC1)C2 | -10.9 |
| COc1ccccc1-n1cc(CN2CCN(C)[C@@H]3CS(=O)(=O)C[C@@H]32)cn1 | 50.1 |
| CC(=O)N1CCCC1c1nnn2cc(Nc3ccccc3)ccc12 (configuration not stated) | 2.41 |
| CN(Cc1cnn(C)c1)C(=O)c1ccc(Cl)c(N2CCNC2=O)c1 | 18.4 |
| c1cc(COC[C@]23COC[C@H]2CN(Cc2ccncc2)C3)ccn1 | 43.9 |
| Cc1noc(CS(=O)(=O)C(C)C(=O)N(C)c2ccccc2)n1 (configuration not stated) | 50.8 |
| COCCn1ccnc1CN1CCc2[nH]cnc2C1c1cnn(C)c1C (configuration not stated) | 32.2 |
| CCN(CC1COc2ccccc2O1)C(=O)NCCCn1cncn1 (configuration not stated) | 10.17 |
| Cc1noc(C)c1CCC(=O)N1CCCC(n2cccn2)C1 (configuration not stated) | 37.4 |
| CN1CCN(c2nsc(-c3cccnc3)c2C#N)CC1 | 62.3 |
| O=C(CC1C=CCC1)N1CCc2ncnc(NCc3ccon3)c2CC1 (configuration not stated) | 34.5 |
| COCCNCc1cc2ccc(C)c(C)c2[nH]c1=O | 1.475 |
| Fc1ccc(OCCCN2CCOC(Cn3cncn3)C2)cc1 (configuration not stated) | 19.4 |
| COc1cc(C2(C(=O)N3CCN(CC(C)(C)O)CC3)CC2)ccc1C | 52.3 |
| CCN1CCN(C(=O)Cc2ccc(S(=O)(=O)C(F)F)cc2)CC1 | 55.9 |
| CCN(CC)C(=O)Cn1c(=O)n(Cc2ccco2)c2ncccc21 | 51.5 |
| c1ccc(NCc2cnc3n2CCN(C2CCOC2)CC3)nc1 (configuration not stated) | 81.2 |
| Cc1ccc(CN(CCCn2ccnc2)Cc2cc(F)ccc2F)s1 | 88.1 |
